Source: PubChem (National Center for Advancing Translational Sciences (NCATS))
NS1 function inh – qHTS Assay for Inhibitors of Influenza NS1 Protein Function; Potency, µM (titrated, usually from 46.1 µM), for the others: at the highest dose activity, positive = more growth; 270,000 tested, 0.4% active; AID 2326, 2010; note: actives are rising curves; nearly all actives have a fitted effect of over 50% in size
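Compounds were scored for reversing the slow growth caused by influenza A NS1 in S. cerevisiae, measured by optical density at 600 nm. Assay medium contained 2% galactose at pH 6.0; NS1-free yeast of the same strain were the positive control.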
SARS PLpro yeast – qHTS of Yeast-based Assay for SARS-CoV PLP; S. cerevisiae expressing SARS-CoV PLpro, growth rescue; Potency, µM (titrated, usually from 32.9 µM), for inactives: at the top dose activity, positive = growth rescue, hits mostly activators; 330,000 tested, 0.19% active; note: 0% is about no effect; nearly all actives have a fitted effect of over 55% in size
Pf growth 48h – Primary qHTS for delayed death inhibitors of the malarial parasite plastid, 48 hour incubation; 310,000 tested, 5.9% active; P. falciparum luciferase growth in erythrocytes, 48 h; Potency, µM (top dose mostly 28.7 µM), for the others: at the highest dose activity change, negative = inhibition, hits mostly inhibitors; active = well fitted inhibition curve with a large enough effect; inconclusive = small, poorly fitted or top-dose-only effect, or another doubt; inactive = no such curve, though single readings can be large or run the other way; note: % is set by controls: 0 for no effect and ±100 for the full control effect
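Luminescence readout; reporter = integrated firefly luciferase in P. falciparum. RBC culture at 2% hematocrit, 0.1% parasitemia final, 37 C/5% CO2; decreased signal taken as growth inhibition.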
Pf growth 96h – Primary qHTS for delayed death inhibitors of the malarial parasite plastid, 96 hour incubation; P. falciparum luciferase reporter growth, 96 h; Potency, µM (highest dose often 28.7 µM), for inactives: at the highest dose activity change, negative = inhibition, usual class: inhibitors; 320,000 tested, 6.9% active; AID 504834, 2011; active = well fitted inhibition curve with a large enough effect; inconclusive = small, poorly fitted or top-dose-only effect, or another doubt; inactive = no such curve, though single readings can be large or run the other way; note: % is set by controls: 0 for no effect and ±100 for the full control effect
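Compounds incubated with erythrocytes infected by luciferase-expressing P. falciparum (2% hematocrit, 0.05% parasitemia final) for 96 hours, 37 C in 5% CO2. Growth inhibition scored as decreased luciferase luminescence.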
RE007 growth inh – qHTS Assay for Inhibitors of the HIV-1 protein Vpr; 360,000 tested, 0.21% active; Potency, µM (highest dose often 92.2 µM), inactives show at the top dose activity change, negative = less growth, actives largely listed as inhibitors; AID 651644, 2012; S. pombe RE007 Vpr strain, BacTiter-Glo ATP luminescence, 24 h; active = well fitted falling curve with a large enough effect; inconclusive = small, poorly fitted or top-dose-only effect; inactive = no such curve, though single readings can be large or run the other way; note: % is set by controls: 0 for no effect and ±100 for the full control effect; nearly all actives have a fitted effect of over 50% in size
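Fission yeast strain RE007, carrying one chromosomally integrated HIV-1 vpr copy, was seeded at OD 0.01 in PMG+AL medium with 23 nL pinned compound. After 24 h at 30 °C and 99% humidity, viability was read by BacTiter-Glo luminescence.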
* hit, by the source's call; ? = inconclusive; / = not tested or not shown; ! = a repeat was not active; [ ] = remark or other dose. Sampled rows, rich in hits. Any-hit rate of the full collection: about 9.5%. Unless noted, calls come from the whole dose curve. Potency is the fitted concentration of half-maximal effect.

SMILES	NS1 function inh	SARS PLpro yeast	Pf growth 48h	Pf growth 96h	RE007 growth inh
COc1ccccc1NC(=O)c1ccc(NC(=O)COC(=O)c2ccc(O)cc2)cc1	/	-8.7%	?	-22.0%	11.9%
Cc1cccnc1NC(=O)Nc1cccc(Cl)c1	-5.7%	0.5%	181.1%	?	7.9%
C=CCNc1ncnc2c1ncn2[C@H]1CN(Cc2ccc(F)cc2)C[C@@H](CO)O1	/	/	/	/	3.3%
COc1ccc(-c2nnc(SCC(=O)NC(C)C)n2CC2CCCO2)cc1OC (stereo unspecified)	4.1%	5.7%	10.4%	3.29µM*	-2.8%
COc1cc(/C=N/NC(N)=O)ccc1OC(=O)c1ccc(C)cc1	2.4%	-0.3%	0.8%	33.4%	/
O=[N+]([O-])c1ccc(N/N=C/c2ccc(OCc3cccc4ccccc34)cc2)nc1	/	-9.5%	?	7.38µM*	14.1%
CC(C)(CCC(C)(C)c1ccccc1)c1ccccc1	0.0%	/	/	/	/
C(=N\Nc1nc(Nc2ccccc2)nc(Nc2ccccc2)n1)/c1ccncc1	3.4%	-0.3%	-0.5%	-26.8%	-2.6%
O=c1oc2ccccc2c(NC2CCCCC2)c1NS(=O)(=O)c1ccc(Br)cc1	8.0%	0.0%	12.8%	10.4µM*	-10.9%
CCC(C(=O)NCc1ccncc1)c1ccccc1 (stereo unspecified)	1.1%	-0.1%	20.6%	10.4µM*	-11.0%
COc1ccc(Cn2c(=N)c(C(=O)NCC3CCCO3)cc3c(=O)n4ccccc4nc32)cc1 (stereo unspecified)	-0.1%	-1.3%	?	?	-11.6%
COC(=O)c1sccc1NC(=S)N1CCN(C)CC1	/	2.4%	?	?	-11.4%
CCCC(=O)NCC(c1cccs1)S(=O)(=O)c1ccc(Cl)cc1 (stereo unspecified)	-4.6%	0.2%	-21.4%	2.62µM*	5.8%
CCOC(=O)[C@]12CCC=C1N(CCC1=CCCCC1)C(=O)[C@H](CC(=O)N1CCCC1)C2	/	/	/	/	22.1%
N#Cc1ccccc1NC(=O)c1ccc2c(c1)OCCO2	2.7%	-1.9%	156.0%	7.7%	3.1%
COc1ccccc1NC(=S)NC1CCCC1	/	/	/	/	-5.5%
CC(C)C[C@@]12C(=O)N(c3cccc(F)c3)C(=O)N1[C@H](c1ccc(F)cc1)[C@@H]1C(=O)N(C3CCCCC3)C(=O)[C@@H]12	/	0.2%	10.4µM*	?	12.3%
COCCCN1C(=O)C(CC(=O)NC(c2ccccc2)c2ccccc2)CC(C(=O)N(C(C)C)C(C)C)=C1C (stereo unspecified)	/	/	/	/	18.3%
CCn1cc(C(=O)NN)c(=O)c2cc(F)c(N3CCCCC3)cc21	9.7%	-0.9%	?	-6.4%	-2.0%
COc1cc2[nH]c(=S)nc(NCCc3ccc(C)cc3)c2cc1OC	/	-0.1%	2.62µM*	8.4%	3.1%
OC(CNCc1cccc(Br)c1)c1ccccc1 (stereo unspecified)	-1.6%	0.6%	3.7µM*	10.4µM*	-18.6%
CC1=C(C#N)C(c2cccnc2)C2=C(CC(c3ccc(Cl)cc3)CC2=O)N1 (stereo unspecified)	-8.5%	11.8%	/	6.57µM*	-3.1%
Cc1ccccc1CNC(=O)CCCC(=O)n1nc(C)c2ccccc21	-29.2%	-8.1%	14.4%	0.0%	-4.2%
O=[N+]([O-])c1ccccc1S(=O)(=O)Nc1cccnc1	1.6%	3.3%	182.0%	0.0%	-9.4%
COc1cc(C(=S)N2CCOCC2)ccc1OC(=O)c1ccc(Br)cc1	-38.0%	2.0%	12.9%	5.22µM*	5.9%
SMILES	NS1 function inh	SARS PLpro yeast	Pf growth 48h	Pf growth 96h	RE007 growth inh
Cc1ccc(C)c(N2CCN(C(=O)c3cc4ccccc4oc3=O)CC2)c1	-9.6%	-0.4%	/	9.28µM*	-5.3%
COc1ccc(Oc2coc3cc(OC(=O)/C=C/c4ccc(F)cc4)ccc3c2=O)cc1	4.6%	13.3%	?	4.15µM*	-13.4%
Cc1sc(N/N=C/c2ccco2)nc1-c1ccccc1	14.0%	0.6%	?	?	-8.6%
CCOCc1cnc(C)nc1NCC(=O)c1c(C)[nH]c2ccc(OC)cc12	8.9%	-1.8%	/	0.415µM*	114.9%
COc1ccc(N(CC(=O)NCc2ccc(Cl)cc2)S(=O)(=O)c2c(C)noc2C)cc1	-1.9%	0.4%	?	8.28µM*	-10.8%
COc1cc2c(cc1OC)C(C(=O)O)C(c1ccc(C)o1)N(C)C2=O (stereo unspecified)	6.3%	8.4%	32.8%	13.1µM*	2.2%
CN1CCN(c2c(F)cc3c(=O)c(C(=O)O)cn4c3c2OCN4C)CC1	-2.0%	-0.2%	-29.8%	15.1µM*!	-7.2%
CC1CCCC(C)N1C(=O)COC(=O)CNC(=O)c1ccccc1 (stereo unspecified)	/	-6.7%	-0.7%	?	1.2%
C[C@@H](C(=O)O)[C@@H]1C[C@@]1(C)[C@@H](NC(=O)OCc1ccccc1)c1ccccc1	6.3%	-0.6%	32.1%	-15.2%	-7.3%
CCOc1ccc(N=C2Sc3nc4ccc(C)cc4cc3CN2CCOC)cc1	/	-1.4%	?	-12.3%	-13.6%
C=CCSC1=C(C#N)C(c2ccccc2Cl)CC(=O)N1 (stereo unspecified)	0.6%	0.2%	2.6%	3.29µM*	-6.3%
CCSc1nnc(N2C(=O)c3ccc(C(=O)c4ccc(C(=O)O)cc4)cc3C2=O)s1	?	-0.6%	9.5%	10.4µM*	11.6%
CN(CCO)C1=NS(=O)(=O)c2cc([N+](=O)[O-])ccc21	/	4.1%	4.15µM*	-27.0%	-25.4%
COc1ccccc1C1=NNC(=Nc2cccc(S(=O)(=O)N(C)C)c2)SC1	?	-2.6%	1.85µM*	?	-7.7%
CCOC(=O)c1sc(-c2ccc(Cl)cc2Cl)nc1O	-56.0%	-1.1%	-3.6%	-4.7%	?
CCC1=C(OC(=O)N(CC)CC)N2C(=O)OC(=NCC3CC3)[C@]2(C)[C@H]2C1=CC[C@H]1C(=O)N(CC)C(=O)[C@H]12	6.1%	-1.6%	10.4µM*	?	1.4%
Cc1ccc2c(c1)N(CC(=O)NCCCN1CCCCC1)C(=O)CO2	-1.0%	-1.2%	4.7%	?	-2.7%
CC(NC(=O)C12CC3CC(CC(C3)C1)C2)c1ccc2c(c1)OCCO2 (stereo unspecified)	-45.4%	-0.7%	/	?	-7.1%
CN1CCCC[C@@H]1CCN1c2ccccc2Sc2ccc(S(C)=O)cc21 (stereo partly specified)	-12.6%	/	?	?	/
Cc1ccc(NC(=O)CCS(=O)(=O)c2cccc3nonc23)cc1Cl	6.1%	2.2%	-11.0%	6.5%	7.3%
COc1ccc(Cc2nc3ccc(C(=O)NC(C)c4cnn(C)c4)cc3o2)cc1 (stereo unspecified)	-10.9%	-0.3%	-10.9%	?	0.3%
O=S(=O)(c1ccc2ccccc2c1)N1CCN(C(=S)Nc2ccccc2F)CC1	7.6%	0.4%	1.65µM*	3.29µM*	1.2%
C=CCSc1nc2sc3c(c2c(=O)n1-c1ccccc1)CCN(C)C3	5.4%	1.4%	?	0.586µM*	-4.6%
Cc1ccc(S(=O)(=O)Nc2cccc(S(=O)(=O)Nc3ccccc3C(=O)O)c2)c(C)c1	/	-6.6%	/	/	3.6%
Cc1cc(C)cc(NC(=S)Nc2ccc(Cl)c(Cl)c2)c1	-67.5%	-3.6%	13.1µM*	13.2%	-13.1%
CC1(C)S[C@@H]2[C@H](NC(=O)C3(N)CCCCC3)C(=O)N2[C@@H]1C(=O)O	-5.2%	/	/	/	/
